From PubChem BioAssay
Sampled rows, rich in hits. Any-hit rate of the full collection: about 5.3%.
Sfp inh = Sfp phosphopantetheinyl transferase inhibition. Biochemical Sfp PPTase activity, qHTS. Potency, µM, for the others: largest response in the series, negative = inhibition, hits mostly inhibitors. 310,000 compounds, 3.5% hits;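 further: the enzyme is Sfp with the accession as filed and its product quenches rhodamine fluorescence; potency means the concentration at half of the fitted maximal effect; 0% = enzyme reaction without inhibitor and -100% = no enzyme wells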
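Step 1, compound plus 15 nM Sfp-PPTase, 15 min, room temperature. Step 2, add rhodamine-CoA (5 uM) and BHQ-2-YbbR (12.5 uM). Step 3, read 525/598 nm fluorescence at 0 and 30 min.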
Tau fluor cs = counter-screen for tau fibril formation inhibitors | tau K18 P301L Alexa594 fluorescence, heparin fibrillization | Potency, µM (titrated, usually from 57.7 µM), inactives show top-dose activity change, negative = decrease | AID 1463 | 280,000 compounds, 0.93% hits; further: potency means the concentration at half of the fitted maximal effect; nearly all actives have a fitted effect of over 55% in size
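Human tau K18 P301L (15 uM unlabeled, 0.24 uM Alexa 594-labeled) in 100 mM sodium acetate pH 7 with 20 uM heparin, 6 hr at 37 C. ThT 30 uM added, 1 hr ambient; Alexa 594 FP and total fluorescence read at 555/632 nm.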
Coupling enz = counter-screen for Giardia aldolase inhibitors: coupling enzyme system; coupling enzyme system counterscreen, AmpLite Red fluorescence; activity change, negative = inhibition, % at 58.2 µM, hits read low; 290,000 compounds, 0.67% hits; AID 2472; in the data active means activity change below about -30%
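Activity here indicates interference with the coupling reaction, not aldolase inhibition. Compounds at 57.5 uM final met coupling enzymes for 10 min at RT; substrate and AmpLite Red detection followed, with a 525/598 nm fluorescence read after 20 min.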
Tau fibril ThT = tau fibrillization inhibition (ThT binding); recombinant tau K18 P301L (four-repeat tau fragment), heparin-induced fibrillization, ThT fluorescence; Potency, µM (titrated, usually from 57.4 µM), for inactives: at the highest dose activity, negative = inhibition, most hits filed as inhibitors; 270,000 compounds, 2.1% hits; further: potency means the concentration at half of the fitted maximal effect; nearly all actives have a fitted effect of over 55% in size
Target sequence (P10636 561-689 P618L limits assumed): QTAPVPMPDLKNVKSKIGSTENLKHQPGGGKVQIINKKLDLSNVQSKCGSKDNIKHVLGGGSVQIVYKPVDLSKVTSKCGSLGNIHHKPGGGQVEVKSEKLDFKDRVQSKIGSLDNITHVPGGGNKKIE
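Heparin-induced fibrillization of the P301L-mutant K18 repeat-domain fragment of human tau was followed by ThT binding in quantitative high-throughput format.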
JMJD2E inh = JMJD2E (human) inhibition; B2RXH2; JMJD2E catalytic domain, FDH-coupled NADH fluorescence (FDH is formaldehyde dehydrogenase); Potency, µM (doses to about 57.1 µM), for the others: top-dose activity change, negative = inhibition, most hits filed as inhibitors; 230,000 compounds, 1.6% hits; AID 2147; active means well fitted inhibition curve with a large enough effect, not every such curve was filed as active; inconclusive means small, poorly fitted or top-dose-only effect, or another doubt; inactive means no such curve, though single readings can be large or run the other way;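 further: potency means the concentration at half of the fitted maximal effect; 0% = wells with enzyme and -100% = buffer wells without enzyme; nearly all actives have a fitted effect of over 50% in size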
Target sequence (B2RXH2 1-337 limits assumed): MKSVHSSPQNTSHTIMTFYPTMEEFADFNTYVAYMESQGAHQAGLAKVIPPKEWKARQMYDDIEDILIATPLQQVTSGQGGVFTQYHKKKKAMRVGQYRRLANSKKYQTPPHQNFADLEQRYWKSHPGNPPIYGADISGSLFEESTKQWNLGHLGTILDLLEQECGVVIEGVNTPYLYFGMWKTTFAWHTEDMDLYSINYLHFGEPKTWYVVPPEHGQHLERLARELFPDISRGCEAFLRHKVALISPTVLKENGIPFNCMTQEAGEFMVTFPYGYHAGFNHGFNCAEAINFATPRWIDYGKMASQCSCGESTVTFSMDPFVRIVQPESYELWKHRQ
Tau FP inhib = tau fibrillization inhibition (FP) | K18 P301L tau heparin fibrillization, Alexa594 FP, 6 h | P10636 | 280,000 compounds, 0.39% hits | Potency, µM (highest dose often 57.7 µM), inactives show at the highest dose activity, negative = inhibition, usual class: inhibitors; further: potency means the concentration at half of the fitted maximal effect; nearly all actives have a fitted effect of over 55% in size
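Quantitative HTS format: compounds meet 15 uM recombinant K18 P301L tau and Alexa 594-tau tracer in 100 mM sodium acetate pH 7; 20 uM heparin triggers fibrillization at 37 C over 6 hr; FP gives the signal.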
* = called active by the depositor; ? = inconclusive; . = no result shown; [ ] = remark or other dose. Unless noted, the call rests on the fitted dose curve; in most records, active means well fitted curve in the direction sought with a large enough effect; inconclusive means small, poorly fitted or top-dose-only effect, or another doubt; inactive means no such curve, though single readings can be large; an effect the other way counts as inactive or inconclusive. Unless noted, on the % scale 0 is the no-effect control and ±100 the full control effect.

SMILES	Sfp inh	Tau fluor cs	Coupling enz	Tau fibril ThT	JMJD2E inh	Tau FP inhib
CC(C)(C)c1ccc(S(=O)(=O)NCc2ccc3c(c2)CCN3C(=O)c2ccccc2)cc1	.	-14%	.	-6%	.	-6%
O=C(CSc1nc2ccsc2c(=O)n1Cc1ccccc1F)NCc1ccccc1Cl	.	-14%	.	2%	.	-10%
CCOC(=O)NC1(Nc2ccc(Cl)cn2)Oc2ccccc2O1	32µM*	-20%	-9	?	25µM*	?
COc1ccc(N2C(=O)[C@@H]3C(c4cccnc4)=NO[C@@H]3C2=O)cc1	79µM*	-20%	-3	?	-14%	-4%
CC(CNC(=O)c1cccnc1)NC(=O)c1cccnc1 (centres undefined)	2%	.	.	.	.	.
Cn1c(NC(=O)/C=C\c2ccccc2)cc(=O)n(C)c1=O	-7%	-5%	0	-2%	-5%	1%
Cc1ccc(OC(C)C(=O)N=Nc2c(O)[nH]c3ccc([N+](=O)[O-])cc23)cc1 (centres undefined)	4%	16µM*[quencher]	0	?	1%	6%
COCCNC(=O)CSc1nc(-c2ccccc2C)nc2c1c(=O)n(C)c(=O)n2C	.	0%	.	-1%	.	-4%
CC(C)Cn1c(-c2ccco2)csc1=Nc1cccnc1	?	-15%	-9	?	-13%	-8%
OCC1O[C@@H](OC2C(O)C(CO)O[C@@]2(CO)O[C@@H]2OC(CO)C(O)C(O)C2O)C(O)C(O)C1O (some centres undefined)	4%	-5%	-2	-3%	3%	-7%
COc1cccc2c(=O)c3cccc(N)c3[nH]c12	22µM*	-18%	-56*	?	?	15%
Cc1cccc(NC(=O)CSc2nc3ccccc3o2)c1	-9%	-20%	2	-14%	0%	-3%
Cn1cccc1-c1cc(C(=O)O)[nH]n1	45µM*	4%	-8	1%	-4%	5%
Cc1cccc(N2CCN(C(=O)c3cn(C4CCCCC4)c(=O)c4c3c3ccccc3n4C)CC2)c1C	.	-22%	.	?	.	-14%
CCOc1ccc(NC(=O)c2ccc3[nH]c(C)cc(=O)c3c2)cc1	.	6%	.	10%	.	-4%
CSc1nsc(N/N=C/c2ccccc2)c1C#N	9%	?	0	?	72%	4%
CN(C)C(=O)c1ccc2c(c1[N+](=O)[O-])C(=O)c1ccccc1C2=O	17%	-6%	-43*	-9%	8%	-4%
O=C1CC(/C=C/c2ccccn2)=Nc2ccccc2N1	-35%	-12%	1	?	?	4%
O=C1C(Nc2ccccc2)=CC(=O)c2ncccc21	?	?	-24	14µM*	.	?
CCCn1c(CCC(=O)Nc2cc(OC)cc(OC)c2)nc2cccnc21	.	-12%	.	-4%	.	-3%
COC(=O)c1c(-c2cccs2)csc1NC(=O)COc1ccccc1	.	?	.	20µM*	.	?
CCN(CC)c1cc2c(cc1F)c(=O)c(S(=O)(=O)c1ccc(OC)cc1)cn2CC	.	-1%	.	0%	.	0%
CCOc1ccc2nc(NC3=NC(C)(C)C=C(C)N3)nc(C)c2c1	-3%	-8%	-1	?	8%	4%
O=C(c1ccc2c(c1)C(=O)N(CCCO)C2=O)c1ccc2c(c1)C(=O)N(CCCO)C2=O	2%	3%	-1	3%	11%	5%
O=C(O)CCN1C(=O)/C(=C/c2cn(-c3ccccc3)nc2-c2cccs2)SC1=S	21%	-1%[2.34 µM]	-1	4%	1%	-3%[2.34 µM]
SMILES	Sfp inh	Tau fluor cs	Coupling enz	Tau fibril ThT	JMJD2E inh	Tau FP inhib
O=C(Nc1ccc2c(c1)nc1n2CCN(Cc2ccccc2)C1)NC1CCCCC1	-1%	?	-37*	?	?	5%
COC(=O)c1sc(NC(=O)c2ccc([N+](=O)[O-])o2)c(C#N)c1C	25µM*	-17%	17	.	?	-5%
Cc1cccc(Cl)c1OCCN1CCCC1	-2%	.	-30*	.	.	.
O=C(O)CCCNc1cc(N2CCN(C3CCCCC3)CC2)c2noc3c2c1C(=O)c1ccccc1-3	.	?	.	8.9µM*	.	?
CSc1nc(C)c(C(=O)Nc2ccccc2)c(-c2ccco2)c1C#N	7%	-4%	-12	-6%	-15%	3%
Cc1ccc(NC(=O)Cn2c(=O)n(Cc3ccccc3)c(=O)c3c(C)c(C)sc32)c(C)c1	.	-6%	.	12%	.	?
CC1(C)OC2CC3C4CC(F)C5=CC(=O)C=C[C@@]5(C)[C@@]4(F)C(O)C[C@@]3(C)[C@]2(C(=O)CO)O1 (some centres undefined)	17%	-29%	-3	-16%	-12%	?
COc1cccc(Nc2nc(-c3ccc4c(c3)OCCO4)cs2)c1	-20%	11µM*[quencher]	0	7.1µM*	-7%	-8%
Cc1ccc(NC(=S)Nc2ccc(C(C)C)cc2)cc1S(=O)(=O)N1CCCCCC1	56µM*	7.9µM*[quencher]	-8	-15%	3%	13µM*
CCN(CC)S(=O)(=O)c1ccc(N2CCCC2)c(NC(=O)c2ccc(OC)cc2OC)c1	79µM*	4%	-5	7%	0%	0%
NC(=O)C1(NC(=O)[C@@H]2CC3(CC(c4cccc(NC(=O)c5cc([N+](=O)[O-])cc([N+](=O)[O-])c5)c4)=NO3)CN2C(=O)c2ccccc2)CC1 (some centres undefined)	79µM*	25µM*[quencher]	-1	-13%	-4%	?
COc1cccc(/C=N/n2c(-c3cc(C)[nH]n3)n[nH]c2=S)c1O	2.2µM*	-12%	0	?	?	3%
Cc1cccc(OCC(=O)NN2C(=O)C3C4C=CC(O4)C3C2=O)c1 (centres undefined)	40µM*	7%	-1	-9%	-1%	-1%
COc1ccc(C)cc1NS(=O)(=O)c1ccc2oc(=O)c3ncn(C)c3c2c1	.	0%	.	7%	.	-6%
O=C(O)c1cccc(Cn2c(Cl)c(/C=N/NC(=O)c3cc4ccccc4cc3O)sc2=O)c1	?	?	14	20µM*	-21%	?
CC(=O)Nc1ccc(C(=O)N/N=C/c2ccc(F)cc2)cc1	-9%	2%	1	-7%	5%	-4%
COc1ccccc1-c1nnc(SCC(=O)c2ccc(F)cc2)n1-c1ccccc1	.	-19%	.	-17%	.	7%
COc1ccc(C(=O)NCC(c2ccco2)S(=O)(=O)c2ccc(F)cc2)cc1 (centres undefined)	.	-6%	.	-5%	.	?
COC(=O)CSc1nc(N)c2c3c(sc2n1)C(c1ccccc1)SC(c1ccccc1)C3 (centres undefined)	40µM*	-29%	-4	?	?	-15%
